Bioassay records as filed in PubChem BioAssay.
HT1080-NT tox: qHTS for induction of synthetic lethality in tumor cells producing 2HG: qHTS for the HT-1080-NT fibrosarcoma cell line; Potency, µM (top dose mostly 46.1 µM), for inactives: top-dose activity, negative = less viability, most hits filed as cytotoxic; 1.6% of 360,000 active; HT-1080-NT fibrosarcoma viability, CellTiter-Glo ATP luminescence, 48 h;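 further: NT is the 2HG producing partner of a matched IDH1 knockdown line; potency means the concentration at half of the fitted maximal effect; 0% = DMSO-treated cells and -100% = media-only wells without cells; nearly all actives have a fitted effect of over 55% in size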
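HT-1080-NT; 750 cells/well; 5% FBS RPMI; 48 h compound, 37 degrees C; CellTiter-Glo luminescence; curve fitting and curve-class assignment.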
HT1080 IDH1KD tx: qHTS for induction of synthetic lethality in tumor cells producing 2HG: qHTS for the HT-1080-IDH1KD cell line; Potency, µM (titrated, usually from 46.1 µM), without a hit: at the top dose activity, negative = toxicity, usual class: cytotoxic; HT-1080 IDH1 knockdown viability, ATP luminescence, 48 h; 2% of 360,000 active; AID 686971, 2013;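 further: potency means the concentration at half of the fitted maximal effect; 0% = DMSO wells and -100% = cell-free medium wells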
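IDH1KD HT-1080 cells, 750/well, RPMI + 5% FBS; compound pinned after 2 h settling; 48 h, 37 °C; CellTiter-Glo luminescence; % activity normalised to DMSO and no-cell wells; curves fitted, classed by r2 and efficacy.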
DT40 TDP1 CPT: qHTS for Inhibitors of human tyrosyl-DNA phosphodiesterase 1 (TDP1): qHTS in cells in presence of CPT; chicken DT40 Tdp1-/-;hTDP1 cells + 20 nM CPT, ATP luminescence, 48 h; Potency, µM (top dose mostly 46.2 µM), inactives show top-dose activity change, negative = growth inhibition, most hits filed as inhibitors; 12% of 420,000 active; AID 686979, 2013; further: potency means the concentration at half of the fitted maximal effect; nearly all actives have a fitted effect of over 55% in size
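Chicken DT40 Tdp1-/- cells complemented with human TDP1, 400 cells/well, exposed to compounds plus 20 nM camptothecin for at least 48 h at 37 C; viability read as ATP content by CellTiter-Glo luminescence.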
TDP1 cell noCPT: qHTS for Inhibitors of human tyrosyl-DNA phosphodiesterase 1 (TDP1): qHTS in cells in absence of CPT; Potency, µM (series often up to 46.2 µM), inactives show at the highest dose activity change, negative = growth inhibition, most hits filed as inhibitors; DT40 Tdp1-/- hTDP1 cells, no CPT, ATP luminescence, 48 h; 15% of 420,000 active; further: potency means the concentration at half of the fitted maximal effect; nearly all actives have a fitted effect of over 55% in size
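Compound effects on proliferation are scored in DT40 Tdp1-/-;hTDP1 cells in the absence of CPT. ATP levels (CellTiter-Glo luminescence) are recorded after a ≥48 hr, 37 °C incubation.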
IL-1B inflam inh: qHTS for Inhibitors of Inflammasome Signaling: IL-1-beta AlphaLISA Primary Screen; activity change, % at 57.5 µM; 4.7% of 360,000 active; THP-1 LPS/ATP IL-1B secretion, AlphaLISA, 16 h; active compounds read low; AID 743279, 2014; in the data active means activity change below about -50%; inconclusive means mostly about -30% to -49%
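Secreted IL-1B measured by AlphaLISA bead assay after 16 h compound exposure of THP-1 cells; compounds (final up to 57.5 uM) added 1 h before LPS (250 ng/mL) and ATP (1.25 mM) stimulation; lower signal means less secretion.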
Numbers without * were called inactive; ? = inconclusive; nt = no result shown; [ ] = another dose, or the depositor's remark. The list is not random: actives were taken first. Their share in the collection is about 19%. Unless noted, the call rests on the fitted dose curve; in most records, active means well fitted curve in the direction sought with a large enough effect; inconclusive means small, poorly fitted or top-dose-only effect, or another doubt; inactive means no such curve, though single readings can be large; an effect the other way counts as inactive or inconclusive. Unless noted, on the % scale 0 is the no-effect control and ±100 the full control effect.

SMILES | HT1080-NT tox | HT1080 IDH1KD tx | DT40 TDP1 CPT | TDP1 cell noCPT | IL-1B inflam inh
CC(C)(C)c1cc(NCCCn2ccnc2)n2ncc(-c3ccc(Cl)cc3)c2n1 | 10µM* | 10µM* | ? | 18µM* | -86*
CCOC(=O)N1CCN(C(=S)NC(=O)c2ccc(F)c(F)c2)CC1 | 0% | 2% | ? | 15µM* | 17
CCOC(=O)N1CCN(C(=S)NC(=O)c2cccc(OC)c2)CC1 | -22% | -16% | 6% | -3% | 4
O=C(c1ccccc1)c1ccc2nc(N3CCN(c4ccccc4)CC3)c3nncn3c2c1 | nt | nt | 4.6µM* | 6.5µM* | nt
Cc1nn(-c2ccccc2)c(C)c1/C=N/NC(=O)c1cc(-c2cccs2)[nH]n1 | ? | ? | 0.82µM* | 0.0082µM* | 74
CN(C)S(=O)(=O)N1CCc2ccc(NC(=O)c3ccc(C(F)(F)F)cc3)cc2C1 | 16µM* | ? | 16µM* | 23µM* | ?
COc1ccc(N(C)S(=O)(=O)c2cccc(C(=O)Nc3ccc(-n4cnnn4)cc3)c2)cc1 | -2% | -28% | 18µM* | 18µM* | -4
CCn1c(=O)c(C(=O)CN2CCN(S(=O)(=O)c3cc(C)ccc3C)CC2)c(N)n(Cc2ccccc2)c1=O | 1% | -3% | 10µM* | 16µM* | 0
O=C(c1ccc(CN2CCc3ccccc3C2)cc1)N1CCN(c2ccc(F)cc2)CC1 | -5% | -13% | 16µM* | 13µM* | -63*
COc1ccc(C2=NS(=O)(=O)N(C)C(C(=O)Nc3ccc4c(c3)OCO4)=C2)cc1 | -6% | -12% | 16µM* | 8.2µM* | -17
CC(C)C(N)C(=O)O (stereo not drawn) | nt | nt | -1% | -5% | nt
CC1(C)C(=O)Nc2ccccc2N1C(=O)COc1ccccc1C#N | 8% | 9% | -2% | -29% | 12
Cc1ccc(C(C(=O)NCC2CCCO2)N(C(=O)c2snc(C(N)=O)c2N)c2ccccc2)o1 (stereo not drawn) | 9% | -10% | -28% | ? | -5
O=C(/C=C/c1ccco1)NCC1COc2ccccc2O1 (stereo not drawn) | 3% | 3% | ? | ? | 8
CCN(CC)c1nc2cc(C)ccc2cc1/C=C(\C#N)C(N)=O | -26% | ? | ? | ? | -58*
Cc1ccccc1-c1csc(C(O)c2cccnc2)n1 (stereo not drawn) | 2% | 2% | ? | ? | 20
C=CCn1c(Cc2ccc(OC(C)C)c(Cl)c2)nnc1SCC(N)=O | 8% | 2% | 6% | -5% | 7
COC(=O)c1cnn(-c2ccccc2)c1/C=N/NC(=S)Nc1ccccc1 | 14% | 1% | ? | 21µM* | 91
CCCc1cc(C(=O)NNC(=S)NC2CCCCC2)cs1 | -2% | 1% | ? | ? | -9
COc1ccc(-c2cc(C(=O)N/N=C/c3ccc4c(c3)OCO4)c3ccccc3n2)c(OC)c1 | -21% | -23% | 9.2µM* | 1.8µM* | -17
NC(Cc1ccccc1)c1csc(Nc2ccc(C(F)(F)F)cn2)n1 (stereo not drawn) | ? | ? | 21µM* | 21µM* | -53*
O=C(Nc1nnc(C2CC2)s1)c1cc(S(=O)(=O)N2CCCCC2)ccc1N1CCOCC1 | 3% | -2% | -20% | -20% | ?
COc1cc(C(=O)Nc2ccc3c(c2)Cc2ccccc2-3)cc(OC)c1OC | -2% | -13% | -22% | ? | 0
CCCCSc1nnc2n(CCc3ccccc3)c(=O)c3c4c(sc3n12)COC(C)(C)C4 | 1% | -4% | 23µM* | 23µM* | -3
O=C(NCC1CC1(Cl)Cl)Nc1ccc(Cl)c(Cl)c1 (stereo not drawn) | 18µM* | 29µM* | ? | ? | -95*
SMILES | HT1080-NT tox | HT1080 IDH1KD tx | DT40 TDP1 CPT | TDP1 cell noCPT | IL-1B inflam inh
CCN(CC)C(=O)CC(c1ccc(N(C)C)cc1)c1c(OC)cc(OC)c2ccc(=O)oc12 (stereo not drawn) | 3% | 0% | ? | -24% | -11
COCCn1c(-c2ccco2)nc2nc3ccccc3nc21 | 0% | 5% | -27% | -27% | -5
COc1ccccc1CNC(=O)c1ccc2nc3[nH]c4ccccc4c3nc2c1 | ? | ? | ? | 8.2µM* | -53*
Cc1c(CN(C)C(=O)c2cc(-c3ccccc3)nc3ccc(Br)cc23)cnn1C | nt | nt | 21µM* | 10µM* | nt
CCCCn1c(CCC(=O)O)nc2cc(S(=O)(=O)N3CCCC3)ccc21 | 0% | -3% | -2% | 2% | 11
Cc1ccc(S(=O)(=O)c2c(Nc3cc(F)ccc3F)sc(C(=O)c3ccc(F)cc3)c2N)cc1 | nt | nt | 21µM* | 16µM* | nt
COc1ccccc1CC(=O)Nc1nc(-c2ccc(F)c(F)c2)cs1 | -22% | -12% | ? | ? | ?
O=C(c1ccc(S(=O)(=O)c2cccc(Cl)c2)c([N+](=O)[O-])c1)N1CCN(c2ccccn2)CC1 | 9.2µM* | 21µM* | 2.6µM* | 2.3µM* | -246*
CCCS(=O)(=O)N1CC(=O)N(c2ccccc2C)C(C)(C(=O)NC2CCCCC2)C1 (stereo not drawn) | nt | nt | -13% | -1% | nt
O=C(COc1cccc2c1CCN(Cc1ccccc1F)C2=O)N1CCCCC1 | -27% | ? | ? | 21µM* | -3
CC(=O)Nc1ccccc1C(=O)N1CC2(C)CC1CC(C)(C)C2 (stereo not drawn) | 8% | 1% | -5% | -1% | 9
CCC(=Nc1ccccc1OC)C1=C(O)CC(c2ccccc2)CC1=O (stereo not drawn) | 16% | 14% | 6.5µM* | 5.8µM* | 8
Cc1c(C(=O)NCC2CCCO2)sc2nc(-c3ccc(F)cc3)cn12 (stereo not drawn) | -3% | -21% | 15µM* | ? | -27
COc1ccc(C)cc1NC(=O)C1CCN(S(=O)(=O)c2cccs2)CC1 | 8% | 12% | -3% | -2% | 31
CCOC(=O)CN(c1cc([N+](=O)[O-])ccc1OC)S(C)(=O)=O | -1% | 12% | 1% | -2% | -60*
CCn1c(SCc2ccc(F)cc2)nnc1C1CCN(S(=O)(=O)c2ccc(OC)cc2)CC1 | -6% | -16% | ? | 16µM* | -23
CC(=O)c1ccc(NC(=O)CCCc2nc(-c3cccc(C)c3)no2)cc1 | nt | nt | -29% | 21µM* | nt
O=c1c([N+](=O)[O-])cccn1Cc1cccc(Br)c1 | -8% | 5% | -3% | -26% | -10
CCc1ccc(CN(C)C(=O)c2ccc3c(=O)n4c(nc3c2)CCC4)cc1 | 6% | 12% | -20% | ? | 6
COc1cc(CC(NC(C)=O)C(=O)NC2CCN(c3nc(OC)nc(OC)n3)CC2)cc(OC)c1 (stereo not drawn) | 13% | 0% | 5% | -4% | -7
